Results as given in PubChem BioAssay (Tox21).
Where “and” joins values, the source holds several entries; their conditions need not be identical. Equal entries are not always repeated. Results filed as inconclusive are left out. A structure can be active in one record and inactive in another. Calls of active or inactive are those of the source. Unless noted, the call rests on the fitted dose curve; in most records, active means well fitted curve in the direction sought with a large enough effect in the repeat runs; inconclusive means weak or mixed curves; inactive means no such curve, though single readings can be large; an effect the other way counts as inactive or inconclusive.

Assays:
[1] = qHTS assay to identify small molecule agonists of the peroxisome proliferator-activated receptor delta (PPARd) signaling pathway - cell viability counter screen (AID 743211); further: nearly all actives have a fitted effect of over 55% in size; further: potency means the concentration at half of the fitted maximal effect
Procedure, shortened: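 Counter screen for cytotoxicity run in parallel with the PPARd reporter screen. Beta-lactamase reporter HEK293H cells exposed to compounds 17 h; ATP-based CellTiter-Glo luminescence quantified viability.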

[2] = qHTS assay to identify small molecule antagonists of the peroxisome proliferator-activated receptor delta (PPARd) signaling pathway - cell viability counter screen (AID 743213); further: nearly all actives have a fitted effect of over 50% in size; further: potency means the concentration at half of the fitted maximal effect
Procedure, shortened: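 CellTiter-Glo was added to PPARd-bla HEK293H wells following 17 h compound treatment in the presence of 300 nM L165041. Luminescence was recorded after 30 min at room temperature.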

[3] = qHTS assay to identify small molecule agonists of the farnesoid-X-receptor (FXR) signaling pathway - cell viability counter screen (AID 743218); further: nearly all actives have a fitted effect of over 45% in size; further: potency means the concentration at half of the fitted maximal effect
Procedure, shortened: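 Same-well cytotoxicity check on FXR-UAS-bla HEK 293T cells: 5 h attachment, 16 h compound at 37 C, CellTiter-Glo luminescence read at room temperature after 30 min.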

[4] = qHTS assay to identify small molecule antagonists of the farnesoid-X-receptor (FXR) signaling pathway - cell viability counter screen (AID 743221; active means well fitted cell-killing curve with a large enough effect in the repeat runs, not every such curve was filed as active; further: nearly all actives have a fitted effect of over 50% in size; further: potency means the concentration at half of the fitted maximal effect)
Procedure, shortened: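 Multiplexed counter screen: viability of FXR-bla HEK 293T cells under agonist stimulation by chenodeoxycholic acid (50 uM, final) and test compound for 16 h at 37 C, measured by CellTiter-Glo luminescence in the reporter wells.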

[5] = biological target: Peroxisome proliferator-activated receptor delta (Homo sapiens) (UniProt Q03181); experiment: qHTS assay to identify small molecule agonists of the peroxisome proliferator-activated receptor delta (PPARd) signaling pathway (AID 743212; calls by dose curve;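 further: HEK293H cells with PPARd UAS beta-lactamase reporter GeneBLAzer system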)
Procedure, shortened: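 Beta-lactamase reporter readout: a ratiometric FRET signal from the LiveBLAzer substrate after 2 h at room temperature. Compound exposure at 37 °C in PPARδ-bla HEK293H cells driven by an upstream activator sequence.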

[6] = biological target: Peroxisome proliferator-activated receptor delta (Homo sapiens) (UniProt Q03181); experiment: qHTS assay to identify small molecule antagonists of the peroxisome proliferator-activated receptor delta (PPARd) signaling pathway (AID 743215; active means well fitted inhibition curve with a large enough effect in the signal ratio in the repeat runs, not every such curve was filed as active; the % refers to the signal ratio;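 further: cells stimulated with agonist L165041 at 300 nM final during compound exposure; series mostly up to about 62 µM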)
Procedure, shortened: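 Screen format: qHTS, antagonist mode. HEK293H PPARd-bla cells received compound and 300 nM L165041 (final), 17 h, 37 C. Beta-lactamase detected via FRET substrate fluorescence, 2 h, room temperature.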

[7] = biological target: Vitamin D3 receptor (Homo sapiens) (UniProt P11473); experiment: qHTS assay to identify small molecule agonists of the vitamin D receptor (VDR) signaling pathway (AID 743222; calls by dose curve)
Procedure, shortened: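 Using LiveBLAzer B/G FRET detection, agonism was scored in VDR-bla cells exposed overnight (16 h, 37C) to DMSO-dissolved compounds; substrate incubation was 2 h at room temperature.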

[8] = biological target: Vitamin D3 receptor (Homo sapiens) (UniProt P11473); experiment: qHTS assay to identify small molecule antagonists of the vitamin D receptor (VDR) signaling pathway (AID 743223; active means well fitted inhibition curve with a large enough effect in the signal ratio in the repeat runs, not every such curve was filed as active; the % refers to the signal ratio)
Procedure, shortened: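 Cells carrying a VDR-driven beta-lactamase reporter (VDR-bla) were co-treated with compound and 3 nM final 1alpha,25-dihydroxyvitamin D3 for 16 h at 37C; reporter activity was measured as FRET substrate fluorescence after 2 h at room temperature.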

[9] = biological target: Bile acid receptor (Homo sapiens) (UniProt Q96RI1); experiment: qHTS assay to identify small molecule antagonists of the farnesoid-X-receptor (FXR) signaling pathway (AID 743217; active means well fitted inhibition curve with a large enough effect in the signal ratio in the repeat runs, not every such curve was filed as active; the % refers to the signal ratio; further: potency means the concentration at half of the fitted maximal effect)
Procedure, shortened: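 Quantitative HTS, beta-lactamase reporter format: FXR-UAS-bla HEK 293T cells co-treated 16 h at 37 °C with compounds and 50 uM final chenodeoxycholic acid, then read by B/G FRET fluorescence.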

[10] = biological target: Bile acid receptor (Homo sapiens) (UniProt Q96RI1); experiment: qHTS assay to identify small molecule agonists of the farnesoid-X-receptor (FXR) signaling pathway (AID 743220; active means well fitted activation curve with a large enough effect in the signal ratio in the repeat runs, not every such curve was filed as active; the % refers to the signal ratio)
Procedure, shortened: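 FXR-UAS-bla HEK 293T cells carrying a UAS-driven beta-lactamase reporter were plated for 5 h at 37C/5% CO2, then exposed to DMSO-dissolved Tox21 10K compounds for 16 h at 37C. A LiveBLAzer B/G FRET substrate was loaded for 2 h at room temperature before fluorescence reading.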

Measured: Potency

Vitamin D3 receptor (Homo sapiens), sequence (P11473 whole entry, looked up): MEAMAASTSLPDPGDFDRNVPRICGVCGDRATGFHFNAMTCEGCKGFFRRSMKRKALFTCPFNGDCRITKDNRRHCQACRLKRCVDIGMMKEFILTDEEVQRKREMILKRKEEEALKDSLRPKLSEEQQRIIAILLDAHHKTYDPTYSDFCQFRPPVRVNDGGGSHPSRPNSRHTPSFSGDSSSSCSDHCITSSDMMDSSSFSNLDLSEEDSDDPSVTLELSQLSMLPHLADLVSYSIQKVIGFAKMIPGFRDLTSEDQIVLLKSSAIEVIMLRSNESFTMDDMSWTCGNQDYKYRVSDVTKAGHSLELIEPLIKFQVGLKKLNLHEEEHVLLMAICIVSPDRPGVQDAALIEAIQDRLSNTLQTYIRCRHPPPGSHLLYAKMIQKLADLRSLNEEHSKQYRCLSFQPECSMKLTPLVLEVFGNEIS
Bile acid receptor (Homo sapiens), sequence (Q96RI1 whole entry, looked up): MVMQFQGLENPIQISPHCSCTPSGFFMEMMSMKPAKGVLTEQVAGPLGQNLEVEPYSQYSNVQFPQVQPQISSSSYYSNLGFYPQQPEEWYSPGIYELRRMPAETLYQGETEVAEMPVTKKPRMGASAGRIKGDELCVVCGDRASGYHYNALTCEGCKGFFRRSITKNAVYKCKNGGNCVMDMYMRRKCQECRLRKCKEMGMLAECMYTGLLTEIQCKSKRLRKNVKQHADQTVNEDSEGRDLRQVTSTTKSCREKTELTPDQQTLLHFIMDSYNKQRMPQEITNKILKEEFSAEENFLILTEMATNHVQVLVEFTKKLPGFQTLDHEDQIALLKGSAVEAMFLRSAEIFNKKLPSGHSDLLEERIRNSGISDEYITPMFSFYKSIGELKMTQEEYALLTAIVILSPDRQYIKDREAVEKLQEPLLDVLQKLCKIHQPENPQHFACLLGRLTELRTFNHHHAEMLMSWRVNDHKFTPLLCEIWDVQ
Peroxisome proliferator-activated receptor delta (Homo sapiens), sequence (Q03181 whole entry, looked up): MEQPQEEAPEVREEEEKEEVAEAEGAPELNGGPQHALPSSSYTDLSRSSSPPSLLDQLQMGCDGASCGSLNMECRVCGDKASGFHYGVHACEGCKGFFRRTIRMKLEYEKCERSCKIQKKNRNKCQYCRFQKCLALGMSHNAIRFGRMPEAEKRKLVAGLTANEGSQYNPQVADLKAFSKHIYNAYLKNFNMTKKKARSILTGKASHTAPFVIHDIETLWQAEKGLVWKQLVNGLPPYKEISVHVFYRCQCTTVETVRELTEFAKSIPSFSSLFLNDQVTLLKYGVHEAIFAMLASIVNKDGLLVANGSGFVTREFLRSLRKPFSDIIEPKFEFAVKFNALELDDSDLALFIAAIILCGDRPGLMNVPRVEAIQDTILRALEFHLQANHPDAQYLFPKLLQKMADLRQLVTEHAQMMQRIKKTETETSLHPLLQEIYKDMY

CC(C)[C@@H]1CC[C@@H](C)CC1=O
inactive: [1] | [2] | [3] | [4]

Cc1ccc(/C(=C\CN2CCCC2)c2ccccn2)cc1
inactive: [1] | [5] | [6] | [3] | [4] | [7] | [8]

CCCCCCOCCOCCO
inactive: [1] | [2] | [9] | [3] | [10] | [4]

CNC[C@H](O)c1ccc(O)c(O)c1
inactive: [1] | [2] | [4] | [7] | [8]

NCCS(=O)(=O)O
inactive: [1] | [2] | [3] | [4] | [7] | [8]

OC[C@@H](O)[C@@H](O[C@@H]1O[C@H](CO)[C@H](O)[C@H](O)[C@H]1O)[C@H](O)[C@@H](O)CO
inactive: [1] | [2] | [3] | [4] | [7] | [8]

CC(=O)O[C@]1(C(C)=O)CC[C@H]2[C@@H]3C=C(Cl)C4=CC(=O)CC[C@]4(C)[C@H]3CC[C@@]21C
inactive: [2] | [6] | [3] | [4]
48.9 µM (active) and inactive: [1]

Oc1ccc(C(c2ccc(O)cc2)C(Cl)(Cl)Cl)cc1
active: [1] 54.9 µM | [2] 38.9 µM
inactive: [4] | [7]

CC(=O)O[C@]1(C(C)=O)CC[C@H]2[C@@H]3C=C(C)C4=CC(=O)CC[C@]4(C)[C@H]3CC[C@@]21C
inactive: [1] | [2] | [3] | [4] | [8]

CCc1cccc2c3c([nH]c12)C(CC)(CC(=O)O)OCC3 (configuration not stated)
inactive: [1] | [2] | [9] | [3] | [10] | [4] | [7] | [8]

C=C1C[C@H]2[C@@H]3C=C(C)C4=CC(=O)CC[C@]4(C)[C@H]3CC[C@]2(C)[C@@]1(OC(C)=O)C(C)=O
inactive: [1] | [2] | [3] | [4]

c1ccc2c(c1)ccc1ncccc12
inactive: [1] | [2] | [6] | [3] | [4]

CN(C)C
inactive: [1] | [2] | [3] | [4] | [7]

NCCN
inactive: [1] | [5] | [6] | [4]

CN(Cc1cnc2nc(N)nc(N)c2n1)c1ccc(C(=O)N[C@@H](CCC(=O)O)C(=O)O)cc1
inactive: [10]
active: [9] 376 nM

CN(C)CCCN1c2ccccc2Sc2ccc(Cl)cc21
inactive: [10]
active: [1] 11 µM and 23.7 µM | [2] 13.8 µM and 18.8 µM | [9] 49 µM and 26.6 µM | [3] 21.9 µM and 26.6 µM | [4] 43.6 µM and 26.6 µM

COc1ccc2nc(N)sc2c1
inactive: [1] | [2] | [3] | [4] | [7] | [8]

Cc1ccc(C(C)(C)C)c(O)c1
inactive: [1] | [2] | [9] | [3] | [10] | [4] | [7] | [8]

CC1(C)NC(=O)N(c2ccc([N+](=O)[O-])c(C(F)(F)F)c2)C1=O
inactive: [1] | [2] | [9] | [3] | [10] | [4] | [7] | [8]

C=C[C@@]1(C)CC(=O)[C@]2(O)[C@@]3(C)[C@@H](O)CCC(C)(C)[C@@H]3[C@H](O)[C@H](OC(C)=O)[C@@]2(C)O1
active: [2] 9.77 µM | [3] 9.77 µM and 8.41 µM | [4] 1.74 µM
inactive: [5] | [7]

CCCOCCO
inactive: [1] | [2] | [9] | [3] | [10] | [4] | [7] | [8]

CCC(Cc1c(I)cc(I)c(N)c1I)C(=O)O (configuration not stated)
inactive: [1] | [2] | [6] | [9] | [3] | [10] | [4] | [7]

Clc1ccc(Sc2cc(Cl)c(Cl)cc2Cl)cc1
inactive: [1] | [2] | [3] | [4] | [7] | [8]

CC/C(=C(/CC)c1ccc(O)cc1)c1ccc(O)cc1
active: [1] 61.6 µM | [2] 34.4 µM | [9] 16800 nM
inactive: [10] | [4] | [7] | [8]

C=CCNCC=C
inactive: [1] | [2] | [9] | [3] | [10] | [4] | [7] | [8]

NC[C@H](O)c1ccc(O)c(O)c1
inactive: [1] | [2] | [3] | [4]

O=C(CCCN1CCC(O)(c2ccc(Cl)cc2)CC1)c1ccc(F)cc1
inactive: [9] | [10]
active: [2] 30.9 µM and 21.1 µM
30.9 µM (active) and inactive: [3]

Nc1ccc(O)c(N)c1
inactive: [1] | [2] | [3] | [4] | [7] | [8]

COc1cc([C@H]2Oc3cc([C@H]4Oc5cc(O)cc(O)c5C(=O)[C@@H]4O)ccc3O[C@@H]2CO)ccc1O
inactive: [1] | [2] | [9] | [3] | [10] | [4]

COc1ccc(-c2coc3cc(O)cc(O)c3c2=O)cc1
inactive: [1] | [2] | [6] | [3] | [4] | [7] | [8]

OC[C@H]1O[C@@H]2O[C@H]3[C@H](O)[C@@H](O)[C@@H](O[C@H]4[C@H](O)[C@@H](O)[C@@H](O[C@H]5[C@H](O)[C@@H](O)[C@@H](O[C@H]6[C@H](O)[C@@H](O)[C@@H](O[C@H]7[C@H](O)[C@@H](O)[C@@H](O[C@H]1[C@H](O)[C@H]2O)O[C@@H]7CO)O[C@@H]6CO)O[C@@H]5CO)O[C@@H]4CO)O[C@@H]3CO
inactive: [1] | [2] | [3] | [4] | [7] | [8]

CCC(=O)O[C@H]1[C@H](O[C@@H]2[C@@H](C)[C@H](O[C@H]3C[C@@](C)(OC)[C@@H](O)[C@H](C)O3)[C@@H](C)C(=O)O[C@H](CC)[C@@](C)(O)[C@H](O)[C@@H](C)C(=O)[C@H](C)C[C@@]2(C)O)O[C@H](C)C[C@@H]1N(C)C
inactive: [1] | [7]
23 µM (active) and inactive: [2]
32.5 µM (active) and inactive: [3] | [4]

Cc1cccc(Nc2ccccc2C(=O)O)c1C
inactive: [1] | [2] | [6] | [3] | [4]

C=C[C@H]1CN2CC[C@H]1C[C@H]2[C@H](O)c1ccnc2ccc(OC)cc12
inactive: [1] | [5] | [6] | [3] | [4]

CN1CCOCC1
inactive: [1] | [2] | [3] | [4] | [7] | [8]

CC[C@]12CCCN3CCc4c(n(c5ccccc45)[C@@](O)(C(=O)OC)C1)[C@@H]32
inactive: [1] | [2] | [3] | [4] | [7] | [8]

C/C=C/C(=O)N(CC)c1ccccc1C
inactive: [1] | [2] | [3] | [4] | [7] | [8]
